{"source": "the supplement of paper PMC8728848", "binders": {"B1": {"name": "Erv41-EDTA (Saccharomyces cerevisiae), Q04651 (protein)", "chain": "MKFLVNVALVFMVVYISYIYAAAPEHHHHHHDYDIPTTENLYFQGAMGYIDQQYVVDSQVRDTVQINMDIYVNTKCDWLQINVRDQTMDRKLVLEELQLEEMPFFIPYDTKVNDINEIITPELDEILGEAIPAEFREKLDTRSFFDESDPNKAHLPEFNGCHVFGSIPVNRVSGELQITAKSLGYVASRKAPLEELKFNHVINEFSFGDFYPYIDNPLDNTAQFNQDEPLTTYVYYTSVVPTLFKKLGAEVDTNQYSVNDYRYLYKDVAAKGDKMPGIFFKYNFEPLSIVVSDVRL"}}, "experiment_in_all_cases": "glycan array binding signal (z-score within array); higher = stronger binding", "conditions_in_all_cases": "glycan notation: IUPAC condensed, linker removed", "key": {"[1]": {"target": "GlcNAc(a1-3)Gal(b1-4)GlcNAc", "outline": "(§1)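 The Consortium for Functional Glycomics database supplied 3228 glycan arrays, of which those lacking an available protein sequence were dropped. The binding signal, a within-array Z-score, was averaged across arrays of the same protein sequence and across linkers. Negative scores can be read as non-binding.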"}, "[2]": {"target": "GlcNAc(b1-2)Man(a1-3)[GlcNAc(b1-4)][GlcNAc(b1-2)Man(a1-6)]Man(b1-4)GlcNAc(b1-4)[Fuc(a1-6)]GlcNAc", "outline": "as §1"}, "[3]": {"target": "GlcNAc(b1-2)[GlcNAc(b1-6)]Man(a1-6)[GlcNAc(b1-2)Man(a1-3)]Man(b1-4)GlcNAc(b1-4)[Fuc(a1-6)]GlcNAc", "outline": "as §1"}, "[4]": {"target": "GlcNAc(b1-3)Gal(b1-4)GlcNAc(b1-3)Gal(b1-4)GlcNAc(b1-2)[GlcNAc(b1-3)Gal(b1-4)GlcNAc(b1-3)Gal(b1-4)GlcNAc(b1-6)]Man(a1-6)[GlcNAc(b1-3)Gal(b1-4)GlcNAc(b1-3)Gal(b1-4)GlcNAc(b1-2)Man(a1-3)]Man(b1-4)GlcNAc(b1-4)[Fuc(a1-6)]GlcNAc", "outline": "as §1"}, "[5]": {"target": "GlcNAc(b1-3)Gal(b1-4)GlcNAc(b1-3)Gal(b1-4)GlcNAc(b1-3)Gal(b1-4)GlcNAc(b1-2)Man(a1-3)[GlcNAc(b1-3)Gal(b1-4)GlcNAc(b1-3)Gal(b1-4)GlcNAc(b1-3)Gal(b1-4)GlcNAc(b1-2)Man(a1-6)]Man(b1-4)GlcNAc(b1-4)GlcNAc", "outline": "as §1"}, "Kdn(a2-3)Gal(b1-3)GalNAc": {"target": "Kdn(a2-3)Gal(b1-3)GalNAc", "outline": "as §1"}, "[6]": {"target": "Man(a1-2)Man(a1-2)Man(a1-3)Man", "outline": "as §1"}, "[7]": {"target": "Man(a1-3)[Man(a1-6)]Man(b1-4)GlcNAc(b1-4)[Fuc(a1-6)]GlcNAc", "outline": "as §1"}, "[8]": {"target": "Neu5Ac(a2-3)Gal(b1-3)[Neu5Ac(a2-6)]GalNAc", "outline": "as §1"}, "[9]": {"target": "Neu5Ac(a2-3)Gal(b1-3)]Neu5Ac(a2-3)Gal(b1-4)]GlcNAc", "outline": "as §1"}, "[10]": {"target": "Neu5Ac(a2-3)Gal(b1-4)GlcNAc(b1-2)Man(a1-3)[Neu5Ac(a2-3)Gal(b1-4)GlcNAc(b1-2)Man(a1-6)]Man(b1-4)GlcNAc(b1-4)[Fuc(a1-6)]GlcNAc", "outline": "as §1"}, "[11]": {"target": "Neu5Ac(a2-3)Gal(b1-4)GlcNAc(b1-2)[Neu5Ac(a2-3)Gal(b1-4)GlcNAc(b1-4)]Man(a1-3)[GlcNAc(b1-4)][Neu5Ac(a2-3)Gal(b1-4)GlcNAc(b1-2)[Neu5Ac(a2-3)Gal(b1-4)GlcNAc(b1-6)]Man(a1-6)]Man(b1-4)GlcNAc(b1-4)GlcNAc", "outline": "as §1"}, "[12]": {"target": "Neu5Ac(a2-3)Gal(b1-4)GlcNAc(b1-2)[Neu5Ac(a2-3)Gal(b1-4)GlcNAc(b1-4)]Man(a1-3)[GlcNAc(b1-4)][Neu5Ac(a2-3)Gal(b1-4)GlcNAc(b1-4)Man(a1-6)]Man(b1-4)GlcNAc(b1-4)GlcNAc", "outline": "as §1"}, "[13]": {"target": "Neu5Ac(a2-3)Gal(b1-4)GlcNAc(b1-6)GalNAc", "outline": "as §1"}, "[14]": {"target": "Neu5Ac(a2-3)Gal(b1-4)[Fuc(a1-3)]GlcNAc", "outline": "as §1"}, "[15]": {"target": "Neu5Ac(a2-3)Gal(b1-4)[Fuc(a1-3)]GlcNAc(b1-3)GalNAc", "outline": "as §1"}, "[16]": {"target": "Neu5Ac(a2-3)Gal6S(b1-4)GlcNAc", "outline": "as §1"}, "[17]": {"target": "Neu5Ac(a2-6)Gal(b1-4)GlcNAc(b1-2)Man(a1-3)Man(b1-4)GlcNAc(b1-4)GlcNAc", "outline": "as §1"}, "[18]": {"target": "Neu5Ac(a2-6)Gal(b1-4)GlcNAc(b1-3)Gal(b1-4)GlcNAc(b1-3)Gal(b1-4)GlcNAc(b1-2)Man(a1-3)[Neu5Ac(a2-6)Gal(b1-4)GlcNAc(b1-3)Gal(b1-4)GlcNAc(b1-3)Gal(b1-4)GlcNAc(b1-2)Man(a1-6)]GalNAc", "outline": "as §1"}, "[19]": {"target": "Neu5Ac(a2-6)Gal(b1-4)GlcNAc(b1-6)[Gal(b1-3)]GalNAc", "outline": "as §1"}, "[20]": {"target": "Neu5Ac(a2-6)Gal(b1-4)GlcNAc6S", "outline": "as §1"}, "[21]": {"target": "Neu5Ac(a2-6)GlcNAc(b1-4)GlcNAc", "outline": "as §1"}, "[22]": {"target": "Neu5Ac(a2-8)Neu5Ac(a2-3)Gal(b1-3)GalNAc(b1-4)[Neu5Ac(a2-3)]Gal(b1-4)Glc", "outline": "as §1"}, "[23]": {"target": "Neu5Ac(a2-8)Neu5Ac(a2-3)[Gal(b1-3)GalNAc(b1-4)]Gal(b1-4)Glc", "outline": "as §1"}, "[24]": {"target": "Neu5Gc(a2-8)Neu5Gc(a2-3)Gal(b1-4)GlcNAc", "outline": "as §1"}, "[25]": {"target": "Neu5Gc(a2-8)Neu5Gc(a2-6)Gal(b1-4)GlcNAc", "outline": "as §1"}}, "note": "About 410 targets per protein were measured; listed, in parts, are those with the strongest signals and a random draw of the rest.", "data": [{"binder": "B1", "values": [{"measurement": "glycan array binding signal (z-score)", "setting": "[1]", "result": -0.577}, {"measurement": "glycan array binding signal (z-score)", "setting": "[2]", "result": 0.162}, {"measurement": "glycan array binding signal (z-score)", "setting": "[3]", "result": 2.54}, {"measurement": "glycan array binding signal (z-score)", "setting": "[4]", "result": 1.25}, {"measurement": "glycan array binding signal (z-score)", "setting": "[5]", "result": 0.272}, {"measurement": "glycan array binding signal (z-score)", "setting": "Kdn(a2-3)Gal(b1-3)GalNAc", "result": 0.349}, {"measurement": "glycan array binding signal (z-score)", "setting": "[6]", "result": -0.638}, {"measurement": "glycan array binding signal (z-score)", "setting": "[7]", "result": -0.081}, {"measurement": "glycan array binding signal (z-score)", "setting": "[8]", "result": -0.609}, {"measurement": "glycan array binding signal (z-score)", "setting": "[9]", "result": -0.585}, {"measurement": "glycan array binding signal (z-score)", "setting": "[10]", "result": 2.09}, {"measurement": "glycan array binding signal (z-score)", "setting": "[11]", "result": 1.18}, {"measurement": "glycan array binding signal (z-score)", "setting": "[12]", "result": -0.72}, {"measurement": "glycan array binding signal (z-score)", "setting": "[13]", "result": -0.767}, {"measurement": "glycan array binding signal (z-score)", "setting": "[14]", "result": 0.162}, {"measurement": "glycan array binding signal (z-score)", "setting": "[15]", "result": 1.5}, {"measurement": "glycan array binding signal (z-score)", "setting": "[16]", "result": 0.025}, {"measurement": "glycan array binding signal (z-score)", "setting": "[17]", "result": 1.97}, {"measurement": "glycan array binding signal (z-score)", "setting": "[18]", "result": 2.65}, {"measurement": "glycan array binding signal (z-score)", "setting": "[19]", "result": 0.134}, {"measurement": "glycan array binding signal (z-score)", "setting": "[20]", "result": -0.865}, {"measurement": "glycan array binding signal (z-score)", "setting": "[21]", "result": 0.004}, {"measurement": "glycan array binding signal (z-score)", "setting": "[22]", "result": -0.348}, {"measurement": "glycan array binding signal (z-score)", "setting": "[23]", "result": 1.35}, {"measurement": "glycan array binding signal (z-score)", "setting": "[24]", "result": 0.393}, {"measurement": "glycan array binding signal (z-score)", "setting": "[25]", "result": 1.14}]}]}
